In PubChem BioAssay AID2557 (NMMLSC, 2010):
Screen size: about 330,000 compounds; about 650 (0.2%) were called active. This excerpt belongs to a sample that is enriched for actives. A number with no mark means an inactive call. Cut-off read from the data, not from the text of the source: active = inhibition above about 50%; inactive = the rest.

molecular target: Integrin alpha-4 (Homo sapiens) (UniProt P13612); assay: VLA-4 integrin binding inhibitors – MLPCN library, flow cytometry, VLA-4 expressing cells, VLA-4 allosteric modulator project, primary screen (AID 2557); conditions: ligand binding flow cytometry, active compounds read high, about 7 µM as worked out from the volumes in the protocol
Sequence (P13612 whole entry, looked up): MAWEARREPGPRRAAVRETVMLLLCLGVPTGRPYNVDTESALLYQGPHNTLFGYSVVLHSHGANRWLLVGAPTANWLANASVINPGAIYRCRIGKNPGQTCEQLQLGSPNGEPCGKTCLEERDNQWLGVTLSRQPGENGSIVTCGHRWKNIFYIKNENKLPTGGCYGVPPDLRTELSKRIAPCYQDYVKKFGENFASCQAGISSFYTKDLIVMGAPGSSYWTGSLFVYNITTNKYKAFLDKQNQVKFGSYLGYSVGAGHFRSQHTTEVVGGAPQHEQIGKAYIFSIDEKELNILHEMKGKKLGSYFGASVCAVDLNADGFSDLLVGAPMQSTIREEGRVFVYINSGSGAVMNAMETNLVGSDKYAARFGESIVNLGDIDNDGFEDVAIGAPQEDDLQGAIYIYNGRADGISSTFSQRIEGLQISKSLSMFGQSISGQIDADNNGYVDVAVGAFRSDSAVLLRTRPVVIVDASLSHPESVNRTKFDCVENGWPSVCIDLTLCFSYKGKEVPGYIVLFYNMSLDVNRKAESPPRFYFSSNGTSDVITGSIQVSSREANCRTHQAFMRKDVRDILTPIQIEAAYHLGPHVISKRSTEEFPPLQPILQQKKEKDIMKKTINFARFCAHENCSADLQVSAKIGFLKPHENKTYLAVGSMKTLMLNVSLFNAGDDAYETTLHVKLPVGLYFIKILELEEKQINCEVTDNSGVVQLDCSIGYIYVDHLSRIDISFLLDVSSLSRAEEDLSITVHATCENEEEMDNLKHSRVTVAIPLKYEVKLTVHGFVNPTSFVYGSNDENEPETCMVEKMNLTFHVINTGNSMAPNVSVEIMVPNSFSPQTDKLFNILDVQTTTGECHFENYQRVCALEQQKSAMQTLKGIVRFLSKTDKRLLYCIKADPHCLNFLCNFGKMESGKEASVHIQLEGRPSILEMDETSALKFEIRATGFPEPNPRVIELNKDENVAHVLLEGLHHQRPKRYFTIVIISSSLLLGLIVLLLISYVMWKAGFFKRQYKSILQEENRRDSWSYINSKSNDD

Structure (SMILES)	inhibition
CCOC(=O)NC(=O)CSc1nnc(SCCC(=O)O)s1	-3.59%
O=C(Nc1nc(-c2ccco2)c(-c2ccco2)s1)c1ccco1	-14.9%
CNC1(c2nnnn2-c2c(C)cccc2C)CCOC(C)(C)C1 (configuration not stated)	-0.18%
FC(F)Oc1ccccc1NC(=S)Nc1cccc(Cl)c1Cl	21.2%
Cc1cc(NC(=O)COC(=O)/C=C/c2ccc(C)o2)no1	4.12%
O=C(NCc1ccc2c(c1)OCO2)C12CC3CC(CC(C3)C1)C2	0.46%
Cc1cccc(C)c1N1CCN(S(=O)(=O)N2CCCCC2)CC1	-7.93%
COc1ccc(N=C2SC(C(=O)Nc3ccc(F)cc3)CC(=O)N2C)cc1 (configuration not stated)	5.98%
Cc1cccc(OCCCC(=O)Nc2ccc(S(=O)(=O)N3CCCC3)cc2)c1	6.35%
COCCN1C(=O)C(=O)/C(=C(/O)c2ccc(S(=O)(=O)N3CCCCC3)cc2)C1c1ccc(OC)c(OC)c1 (configuration not stated)	-2.1%
Cc1nn(Cc2ccc(Cl)c(Cl)c2)c(C)c1NC(=O)c1cc(C2CC2)on1	55% (active)
CC(=O)NCC(=O)N(C)C(C(=O)Nc1ccc2c(c1)OCCO2)c1ccccc1 (configuration not stated)	14.2%
CCCCOc1ccc(N(CC(=O)NC(C)C)C(=O)CCC(=O)Nc2ccccn2)cc1	23.1%
OCC1(CCOc2ccccc2)CCN(Cc2cn[nH]c2-c2ccccc2)CC1	0.87%
CN(c1ccccc1)S(=O)(=O)c1ccc(Cl)c(C(=O)OCC(=O)NCc2ccco2)c1	17.3%
Cc1cnc(NC(=O)CSc2nnc(C)s2)s1	58.3% (active)
CCOc1cc(C(=S)N2CCOCC2)ccc1OS(=O)(=O)c1ccc(Br)cc1	6.18%
CCc1ccc2c(c1)C1(NN=C(c3ccccc3)S1)C(=O)N2 (configuration not stated)	92.2% (active)
O=C(Nc1cccc(-c2cccc(Cl)c2)c1)C1CCN(C2CCC2)CC1	3.72%
CC(=O)N1CCc2cc(S(=O)(=O)Nc3ccccc3N3CCN(C)CC3)ccc21	54% (active)
COC(=O)[C@@H]1C[C@@]2(O)[C@@H](O)[C@@H](O)[C@@H](O)C[C@H]2N1Cc1ccc(C)s1	23.4%
O=C(CN(C(=O)CNC(=O)c1cccs1)c1cccc(F)c1)NC1CCCCC1	5.25%
